Data taken from PubChem BioAssay AID504332 (National Center for Advancing Translational Sciences (NCATS), 2011).
About 31,000 (8.9%) of roughly 350,000 compounds were called active. Not shown: some 15% with an inconclusive outcome. The call rests on the fitted dose curve; in most records, active means well fitted inhibition curve with a large enough effect; inconclusive means small, poorly fitted or top-dose-only effect; inactive means no such curve, though single readings can be large or run the other way. This excerpt belongs to a sample that is enriched for actives.

Each compound was assayed against Histone-lysine N-methyltransferase EHMT2 (Homo sapiens) (UniProt Q96KQ7) (assay: qHTS Assay for Inhibitors of Histone Lysine Methyltransferase G9a). Details: G9a H3K9 monomethylation, AlphaScreen, 2 h; series mostly up to 59 µM; activity, negative = inhibition: at the top concentration.
Histone-lysine N-methyltransferase EHMT2 (Homo sapiens), sequence (Q96KQ7 913-1193 limits assumed): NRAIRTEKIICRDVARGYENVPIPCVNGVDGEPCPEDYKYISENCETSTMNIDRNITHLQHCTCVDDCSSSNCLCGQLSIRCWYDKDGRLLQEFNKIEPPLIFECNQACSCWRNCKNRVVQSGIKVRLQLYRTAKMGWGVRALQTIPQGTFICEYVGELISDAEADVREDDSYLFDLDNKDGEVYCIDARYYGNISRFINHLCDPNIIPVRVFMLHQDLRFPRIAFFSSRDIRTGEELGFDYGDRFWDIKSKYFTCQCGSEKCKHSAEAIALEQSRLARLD
Procedure, shortened: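 Readings reflect AlphaScreen signal from monomethyl-H3K9 antibody detection. HMT at 20 nM; substrate b-H3K9 500 nM; cofactor SAM 20 uM; 2 h RT reaction; compounds tested as titrations in qHTS with 15 min preincubation.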
Further: nearly all actives have a fitted effect of over 75% in size.
On the % scale 0 is the no-effect control and ±100 the full control effect; potency means the concentration at half of the fitted maximal effect.

Row | Structure (SMILES) | activity, negative = inhibition | Potency
1 | O=C(Cn1c(=O)n(Cc2ccccc2)c(=O)c2sc3ccccc3c21)Nc1ccccc1F | 7.47% (inactive) | 
2 | CCOC(=O)N1CCN(C(=O)c2cn(C)c3ccc(S(=O)(=O)N4CCCC4)cc3c2=O)CC1 | -3.84% (inactive) | 
3 | CCC1(CC)Cc2ccccc2-c2nc(CCl)[nH]c(=O)c21 | -21.1% [at 102 µM] (inactive) | 
4 | O=C(Cn1c(=O)nc(-c2ccccc2)c2cc(Cl)ccc21)NCc1ccc(Cl)cc1 | -4.4% (inactive) | 
5 | CSCCC(NC(=O)COc1ccccc1)C(=O)N(C)CC(=O)Nc1ccc(C)cc1 (stereo not drawn) | -0.305% (inactive) | 
6 | COc1ccc(S(=O)(=O)N(C)CC(=O)N2CCCC2)cc1 | -6.5% [at 102 µM] (inactive) | 
7 | CCCC(=O)N(CCc1ccccc1)Cc1nc2ccccc2c(=O)[nH]1 | 10.1% (inactive) | 
8 | CCN(C(=O)CSc1nnnn1-c1ccccc1OC)C1CCS(=O)(=O)C1 (stereo not drawn) | -20.6% [at 102 µM] (inactive) | 
9 | O=C(NC(Cc1c[nH]c2ccccc12)C(=O)O)/C(=C/c1ccco1)NC(=O)c1ccccc1 (stereo not drawn) |  | 28.2 µM (active)
10 | COc1cc(C2/C(=C(\O)c3ccc4c(c3)CC(C)O4)C(=O)C(=O)N2c2nnc(C)s2)cc(OC)c1OC (stereo not drawn) |  | 44.7 µM (active)
11 | CN1CCN(/N=C2/C(=O)Nc3ccc([N+](=O)[O-])cc32)CC1 |  | 50.1 µM (active)
12 | COc1ccc(S(=O)(=O)N2CCN(C(C)C(=O)Nc3ccc(C(C)C)cc3)CC2)cc1 (stereo not drawn) | -8.74% (inactive) | 
13 | CCCCSc1nnc(-c2ccc(NC(=O)CC)cc2)n1C |  | 50.1 µM (active)
14 | Cc1ccc(-c2c3c(=O)n(C)c(=O)n(C)c3cn2-c2ccccc2O)cc1 |  | 31.6 µM (active)
15 | CC(C)c1ccc(S(=O)(=O)N2CCN(C(C)C(=O)NC3CCCC3)CC2)cc1 (stereo not drawn) | -7.57% [at 2.33 µM] (inactive) | 
16 | CCc1cccc(C)c1NC(=O)CSc1nnc(-c2ccco2)n1N | 11.7% [at 0.501 µM] (inactive) | 
17 | CCOC(=O)c1c(NC(=O)NC(C)(C)C)sc2c1CCN(C)C2 | 7.1% [at 102 µM] (inactive) | 
18 | COc1ccc(CNC(=O)C(=O)N2CCC3(CC2)OCCN3S(=O)(=O)c2ccc(C)cc2)cc1 | -1.44% [at 102 µM] (inactive) | 
19 | CCC(C)N(C(=O)Cn1nc(C)c([N+](=O)[O-])c1C)C1CCS(=O)(=O)C1 (stereo not drawn) | -29.5% [at 102 µM] (inactive) | 
20 | S=C(NCc1ccc(Cl)cc1)NC1CCCCC1 | 8.97% (inactive) | 
21 | CSc1ccc(NC(=O)Cn2nnnc2-c2ccccc2F)cc1 | 3.59% (inactive) | 
22 | CC(C)CCN1CCN=C1N(C)C | 11% [at 2.33 µM] (inactive) | 
23 | COc1cc(/C=C/C2=CC(C)(C)NC(=S)N2)cc(OC)c1OC |  | 39.8 µM (active)
24 | COc1ccc(Cl)cc1C(=O)OCC(=O)NCc1cccs1 | 5.04% (inactive) | 
25 | CCCCn1c(N)c(N(CCOC)C(=O)c2cccc(OCc3ccccc3)c2)c(=O)[nH]c1=O | -27.6% [at 102 µM] (inactive) | 

Row | Structure (SMILES) | activity, negative = inhibition | Potency
26 | O=C(NCCC1CCCCN1S(=O)(=O)c1ccccc1)C(=O)NCC1CCCO1 (stereo not drawn) | 10.2% [at 0.501 µM] (inactive) | 
27 | COc1cc(/C(=C/c2ccccc2)c2ccccc2)c2c(c1)oc1ccccc12 | 39.3% [at 102 µM] (inactive) | 
28 | CCN(CC)CCCNC(=O)c1ccc2c(=O)n(Cc3ccc4c(c3)OCO4)c(=S)[nH]c2c1 |  | 31.6 µM (active)
29 | CSc1ccc(Cl)c(C(=O)OCC(=O)N2CCNC2=O)c1 | 11.9% [at 12.7 µM] (inactive) | 
30 | O=C1CC(c2cccc(F)c2)C2=C(CCCC2=O)N1 (stereo not drawn) | 24.3% (inactive) | 
31 | CCCCN(C)C(=O)C1CCN(Cc2ccccn2)CC1 |  | 5.62 µM (active)
32 | O=C(NC(=O)N1CCOCC1)c1ccccc1 | -4.57% (inactive) | 
33 | N#C/C=C\Oc1ccc(Cl)cc1N |  | 44.7 µM (active)
34 | Cn1c(=O)c2c(nc(SCC(=O)Nc3ccc(F)cc3)n2Cc2ccc(Cl)cc2)n(C)c1=O | 10.3% (inactive) | 
35 | COc1cc(-c2nn3c(-c4cccc(C)c4)nnc3s2)cc(OC)c1OC | -23.6% [at 12.7 µM] (inactive) | 
36 | O=S(=O)(NC1CCCCC1N1CCN(c2ccccc2F)CC1)c1ccccc1 (stereo not drawn) | 35.8% [at 102 µM] (inactive) | 
37 | CCOc1ccc2[nH]c(=O)c(CN(Cc3nnnn3Cc3ccccc3)CC3CCCO3)cc2c1 (stereo not drawn) | -25.1% [at 102 µM] (inactive) | 
38 | CCNS(=O)(=O)c1ccc(NC(=O)CSc2nc(-c3ccco3)cc(C(F)(F)F)n2)cc1 | 0.35% (inactive) | 
39 | COc1ccccc1OCCNC(=O)C(CCSC)NC(=O)COc1ccccc1 (stereo not drawn) | 9.08% [at 12.7 µM] (inactive) | 
40 | O=C(O)c1ccccc1-c1ccccc1C(=O)Nc1nccs1 | 2.15% (inactive) | 
41 | O=C(NC1(C(F)(F)F)N=C(c2ccccc2)N(C2CCCCC2)C1=O)c1ccccc1F (stereo not drawn) | -8.07% (inactive) | 
42 | CCc1ccc(NC(=O)c2cc3c(=O)n(Cc4cccnc4)ccc3nc2C)cc1 | 4.59% (inactive) | 
43 | COc1ccc(NC(=O)CSc2nccn2Cc2ccc3c(c2)OCO3)cc1 | -12.2% (inactive) | 
44 | Cc1ccc2cccc(NC(=O)C(C)Oc3ccc(C)c(C)c3)c2n1 (stereo not drawn) | 0.0636% (inactive) | 
45 | CC(Sc1nnc(COc2ccccc2)n1-c1ccccc1)C(=O)O (stereo not drawn) | 9.68% [at 0.501 µM] (inactive) | 
46 | CCC(C)NC(=O)Cn1c(=O)n(-c2ccc(Cl)cc2)c(=O)c2c3c(sc21)CCCC3 (stereo not drawn) | -9.15% (inactive) | 
47 | CCOc1ccc(CCNC(=O)COC(=O)CCS(=O)(=O)c2ccc(C)cc2)cc1OCC | -3.67% [at 0.501 µM] (inactive) | 
48 | Cc1cccc(-n2c(C)cc(/C=N\NC(=O)c3cccs3)c2C)c1 | 1.88% (inactive) | 
49 | C/C=C/c1ccc(OCC(O)CN2CCCCCCC2)c(OC)c1 (stereo not drawn) |  | 20 µM (active)
50 | CCOc1ccccc1C(=O)Nc1ccc2c(c1)N(C)C(=O)c1ccccc1S2 | -5.64% (inactive) | 

Row | Structure (SMILES) | activity, negative = inhibition | Potency
51 | CCOc1ccc(OCC)c(NC(=O)c2cc(C)nc3c2c(C)nn3-c2cccc(Cl)c2C)c1 | -2.87% (inactive) | 
52 | Cc1ccc(NNC(=O)C2CCC2)cc1C |  | 11.2 µM (active)
53 | O=[N+]([O-])c1ccc(N2CCNCC2)cc1NCc1cccnc1 | 1.92% (inactive) | 
54 | Cc1cccc(-n2ncc(C(=O)N3CCc4ccccc4C3)c2C2CCN(C(=O)OC(C)(C)C)CC2)c1 | -1.5% (inactive) | 
55 | CCN(Cc1ccccc1)S(=O)(=O)c1cc2c3c(c1)CCN3C(=O)CC2 | -8.04% [at 102 µM] (inactive) | 
56 | Cc1ccc(NC(=S)N2CCN(c3ncccn3)CC2)cc1C | 31.3% (inactive) | 
57 | Cc1ccc(CC(=O)Nc2ccc(OC(F)F)c(Cl)c2)cc1C | 33% (inactive) | 
58 | COc1ccc(CNC(=O)CCc2c(C)nn(-c3ccc(N4CCCC4)nn3)c2C)cc1 | 11.4% (inactive) | 
59 | CC1=C(C(=O)Nc2ccccc2Cl)C(c2cccs2)n2ncnc2N1 (stereo not drawn) | 0.0916% (inactive) | 
60 | CCOC(=O)c1sc2nc(CSCC(=O)OCc3ccc(C(=O)OC)o3)[nH]c(=O)c2c1C | -43.1% (inactive) | 
61 | Cc1c(O)c(C)c2c(c1O)C(=O)C[C@@H](c1ccccc1)O2 | 17.8% [at 2.33 µM] (inactive) | 
62 | COc1ccc(Cl)cc1C(=O)Nc1ccc(N(C)C(C)=O)cc1 | 23.8% (inactive) | 
63 | COc1ccc(NC(=O)c2ccco2)cc1NC(=O)COc1ccc(C)c(C)c1 | -5.49% (inactive) | 
64 | CCOC(=O)c1cccc(NC(=O)C2CCN(c3ncnc4c3nc3n4CCCCC3)CC2)c1 | 8.88% [at 102 µM] (inactive) | 
65 | COc1ccc(C2(C)ON(c3ccccc3C(F)(F)F)C2=O)cc1 (stereo not drawn) | 1.68% [at 2.33 µM] (inactive) | 
66 | CCn1c(SCC(=O)NNC(=O)c2ccc(OC)cc2)nnc1C(C)C |  | inactive
67 | Cc1ccc(S(=O)(=O)N2CCN(C(=O)N3CCOCC3)CC2)c(C)c1 | 11.4% [at 102 µM] (inactive) | 
68 | Nc1ccc(-c2nnc(-c3ccc(-c4ccccc4)cc3)o2)cc1 |  | 7.08 µM (active)
69 | Cc1ccc(CNC(=O)CSc2c(C)cnc3c2c(=O)n(C)c(=O)n3C)cc1 | -1.97% (inactive) | 
70 | COc1ccc(N(CC(=O)NCCc2ccc(Cl)cc2)S(=O)(=O)c2c(C)nn(C)c2C)cc1 | 1.32% (inactive) | 
71 | C=CCn1c(SCn2nnc3ccccc3c2=O)nnc1-c1ccc(Cl)cc1 |  | 44.7 µM (active)
72 | CCOc1ccc(C2C(C(=O)Nc3ccc(Cl)cc3)=C(C)Nc3nc(C(F)(F)F)nn32)cc1 (stereo not drawn) | -12% (inactive) | 
73 | CCOC(=O)CSc1ncc(-c2cccc(Cl)c2)cn1 | 115% [at 102 µM] (inactive) | 
74 | O=C(NC1CC(=O)N(c2ccc(F)cc2)C1)c1ccc(S(=O)(=O)N2CCCC2)cc1 (stereo not drawn) | -39.5% (inactive) | 
75 | O=C(NC(=S)Nc1ccccc1C(=O)O)c1ccc(-c2ccc(Br)cc2)o1 |  | 22.4 µM (active)

Row | Structure (SMILES) | activity, negative = inhibition | Potency
76 | COc1ccc(CCN(C(=O)COc2ccccc2)c2nc(-c3ccccc3)cs2)cc1OC | -1.75% (inactive) | 
77 | CCN(C(=O)CSc1nnc(C)n2c1cc1occc12)c1ccccc1 | -37.4% (inactive) | 
78 | O=C(Nc1ccccc1N1CCOCC1)c1ccc(OCc2cscn2)cc1 | -2.78% (inactive) | 
79 | Cc1ccc(-c2csc(NC(=O)Cn3[nH]c(=O)c4ccccc4c3=O)n2)cc1 | -22.3% [at 102 µM] (inactive) | 
80 | Cc1ccccc1Nc1nn2c(=O)c3ccc(C(=O)NCCc4ccc(Cl)cc4)cc3nc2s1 | -4.26% (inactive) | 
81 | O=C(N/N=C/c1c(Cl)[nH]c2ccccc12)c1sc2ccccc2c1Cl | 11.9% (inactive) | 
82 | O=C(CN1CCCSc2ccccc21)N1CCN(S(=O)(=O)c2ccccc2)CC1 |  | 56.2 µM (active)
83 | COc1cc(NC(=O)COC(=O)CSc2ccc3ccccc3c2)c(C)cc1[N+](=O)[O-] | -14.8% (inactive) | 
84 | Cc1ccc(C(C)C)cc1OCC(=O)Nc1ccccc1N1CCCC1 |  | 79.4 µM (active)
85 | CCSc1nc(C)c(CCOc2cccc(C)c2)c(=O)[nH]1 | -3.47% (inactive) | 
86 | O=C1c2oc3ccccc3c(=O)c2C(c2cccc(O)c2)N1c1ccccn1 (stereo not drawn) | 4.82% [at 102 µM] (inactive) | 
87 | COC(=O)c1ccc(NC(=O)c2cccc3c2C(=O)N(C2CCCCC2)C3)cc1 | 3.3% (inactive) | 
88 | Cc1cccc(N(C)C(=O)CS(=O)(=O)c2cccc3nsnc23)c1 | 9.05% (inactive) | 
89 | CCOC(=O)c1ccccc1NC(=O)CCc1c(C)nc2c(c1C)c(=O)n(C)c(=O)n2C | 4.26% (inactive) | 
90 | COc1ccc(NC(=O)Cn2c(=O)cc(C)c3c(C)nn(-c4cccc(Cl)c4C)c32)cc1OC | -1.25% (inactive) | 
91 | Cc1ccccc1C(=O)Nc1cc(C)c(O)c(-c2nc3ccccc3o2)c1 | 0.528% (inactive) | 
92 | C/C(=C/c1ccccc1)C(=O)N1CCN(c2ccccc2)CC1 | -3.56% [at 102 µM] (inactive) | 
93 | CCOC(=O)c1c(C)oc2ccc(OCC(=O)N(CC)CC)cc12 | 8.65% (inactive) | 
94 | O=C(O)CCC(=O)Nc1ccc(N2CCOCC2)cc1 | -10.4% (inactive) | 
95 | COc1ccc(OC)c(-n2cc3c(=O)n(C)c(=O)n(C)c3c2)c1 |  | 50.1 µM (active)
96 | CN1C(=O)C2(OCCCO2)c2cc(Cl)ccc21 | 19.4% [at 102 µM] (inactive) | 
97 | COc1ccc(CCN2C(=O)c3oc4cc(C)cc(C)c4c(=O)c3C2c2ccccc2F)cc1OC (stereo not drawn) | 5.08% (inactive) | 
98 | CNC(=S)NNC(=O)c1cccn(Cc2ccccc2)c1=O | 9.83% [at 102 µM] (inactive) | 
